M1 antag – human M1 muscarinic receptor antagonists, primary screen, CHO-K1 cells, Fluo-8 calcium fluorescence, 1536-well; inhibition, % at 3 µM; actives 1.3% (n = 360,000); Muscarinic acetylcholine receptor M1 (Homo sapiens), P11229; CHO-K1 hM1, ACh EC80 antagonist; AID 588852, 2011;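 active = percent inhibition above its own plate's cutoff, namely the mean of that plate's compound wells plus 3 SD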;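 also: peak over basal fluorescence ratio during 140 s after agonist addition; 0% = ACh EC80 plus DMSO and 100% = DMSO alone without agonist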
Target sequence (P11229 whole entry, looked up): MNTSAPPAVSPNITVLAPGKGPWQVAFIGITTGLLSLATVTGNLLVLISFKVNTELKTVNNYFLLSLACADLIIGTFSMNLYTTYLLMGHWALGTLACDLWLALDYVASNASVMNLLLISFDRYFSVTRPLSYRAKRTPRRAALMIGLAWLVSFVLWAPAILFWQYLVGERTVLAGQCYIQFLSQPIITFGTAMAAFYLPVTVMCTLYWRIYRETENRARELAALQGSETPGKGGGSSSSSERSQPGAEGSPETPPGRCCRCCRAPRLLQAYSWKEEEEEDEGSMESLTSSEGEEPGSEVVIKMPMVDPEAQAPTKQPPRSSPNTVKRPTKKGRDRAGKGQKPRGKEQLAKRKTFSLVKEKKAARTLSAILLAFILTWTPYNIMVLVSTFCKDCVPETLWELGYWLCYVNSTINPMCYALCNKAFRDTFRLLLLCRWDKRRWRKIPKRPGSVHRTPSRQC
CHRM1 PAM – human M1 muscarinic receptor positive allosteric modulators, primary screen, CHO-K1 cells, Fluo-8 calcium fluorescence, 1536-well; Muscarinic acetylcholine receptor M1 (Homo sapiens), P11229; CHO-K1 hM1, ACh EC20; 0% = ACh EC20, 100% = maximal ACh; activation, % at 3 µM; actives 0.088% (n = 360,000); AID 588819, 2011; in the data active = activation above about 19%, passing the limit was not always enough
ATG4B inh – ATG4B protease inhibitors, primary screen, biochemical, fluorescence, uHTS. ATG4B cleavage of LC3-PLA2, NBD-HPC fluorescence, 1 h. Cysteine protease ATG4B (Homo sapiens), Q9Y4P1. actives 0.51% (n = 340,000). inhibition, % at 8.33 µM; in the data active = inhibition above about 40%
SKN-1 block – suppressors of acrylamide-induced Pgst-4::GFP reporter in worms, primary screen, SKN-1 inhibitor project, whole organism, uHTS, GFP/RFP fluorescence ratio, strain VP596; C. elegans VP596 Pgst-4::GFP/RFP ratio, 24 h; inhibition, % at 21.8 µM; actives 0.49% (n = 360,000); AID 624304, 2012;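 active = interference check ratio from 0.5 to 1.5 plus GFP to RFP signal ratio inhibition reaching or exceeding a fixed threshold, cut at about 30% in these data, passing the limit was not always enough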
Myeloid diff MLP – induction of myeloid progenitor differentiation, primary screen, cell-based, flow cytometry, MLPCN library. actives 1% (n = 360,000). AID 624256, 2012. calls only at 10 µM. ER-HoxA9 myeloid progenitors, lysozyme-GFP differentiation;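 active = normalized GFP-positive differentiation at or above the plate's own cutoff, the solvent-only control mean plus 3 SD; inconclusive = no clear call, values can overlap the other calls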;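 also: cells exposed to compound for four days before flow analysis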
M1 ag – human M1 muscarinic receptor agonists, primary screen, Fluo-8 calcium fluorescence, CHO-K1 cells, HTS. Muscarinic acetylcholine receptor M1 (Homo sapiens), P11229. CHO-K1 hM1, agonist mode; 0% DMSO, 100% acetylcholine EC100. activation, % at 3 µM. actives 0.33% (n = 360,000). AID 588814, 2011;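 active = activation above the run's mean compound activation plus 3 SD, cut at about 16% in these data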;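 also: peak over basal fluorescence ratio within a 140 s kinetic read after compound addition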
Active calls of the source: *; i = inactive; u = inconclusive; x = no result given; + = active, no number. Hits are enriched below; roughly 3.5% of the tested compounds scored in any of these assays.

SMILES	M1 antag	CHRM1 PAM	ATG4B inh	SKN-1 block	Myeloid diff MLP	M1 ag
CCOC(=O)CN1C=C(c2ccc3ccccc3n2)C(C[N+](=O)[O-])c2ccccc21 (stereo not drawn)	5	-1	2	-14	+	-4
C=CCN(c1ccccc1)S(=O)(=O)c1ccc(Cl)c(C(=O)OCC(=O)c2[nH]c(C)c(C(C)=O)c2C)c1	31*	-19	-6	14	i	-7
CC1CCCCN1CC(=O)NC(c1ccccc1)c1ccccc1 (stereo not drawn)	60*	-38	-1	2	i	-16
O=C(NNC(=O)c1ccccc1O)c1ccc(Cl)c(S(=O)(=O)N2CCc3ccccc32)c1	38*	-5	20	27	i	2
NNC(=O)c1oc2nc(-c3ccc(Cl)cc3)cc(-c3ccccc3)c2c1N	-10	15	-11	-7	+	0
C[C@H]1Cn2cnc(C(=O)Nc3cccc(Cl)c3)c2C(=O)N1	-15	13	x	-22	i	1
CCC1CCCCN1CCCNC(=O)C1CCC(CNS(=O)(=O)c2c(C)cc(C)cc2C)CC1 (stereo not drawn)	63*	-21	-2	-11	i	-6
N#Cc1ccc(CN2CCN(C(=O)CNC(=O)Cc3ccccc3)CC2)cc1	6	9	-4	-8	i	11
CC(O)CNCc1ccc(Cl)cc1Cl (stereo not drawn)	-2	6	3	6	i	-6
O=C(Nc1nc2c(F)cccc2s1)C1CC1	-12	4	10	11	i	-6
Cc1cc(C(F)(F)F)c(C#N)c(SCC(=O)Nc2nc3cc(Br)ccc3s2)n1	-3	-1	-7	7	+	-3
COC(=O)c1ccc(COc2cccnc2[N+](=O)[O-])cc1	-14	13	-1	13	x	-10
CC1(C)CC2(CC(c3ccccc3F)c3cc(Cl)c(O)cc3O2)NC(=S)N1 (stereo not drawn)	4	8	-7	5	i	-9
Cc1ccc(/C=N/NC(=O)c2ccc(NC(=O)c3ccc(Cl)cc3)cc2)o1	0	6	-1	3	i	-5
CCc1ccc(NC(=S)N(CCN(C)C)C(C)c2ccncc2)cc1 (stereo not drawn)	-2	3	-9	-5	i	-6
Cn1cc([C@@H]2C[C@H]3CN(Cc4cccc(Cl)c4)C(=O)[C@]34CCCN24)c2ccccc21	11	-18	18	35*	i	-10
COc1ccc(OC)c(S(=O)(=O)N2CCN(C(=O)c3ccco3)CC2)c1	-23	18	3	5	i	-2
COC(=O)c1ccc(C(=O)OC)c(NC(=O)C2CCCO2)c1 (stereo not drawn)	-18	18	5	15	i	-2
Cc1ccc(S(=O)(=O)N2CCC(C(=O)Nc3ccccc3N3CCCC3)CC2)cc1C	-5	3	11	-11	i	-5
O=C(CNC1CCCCCC1)Nc1ccc(S(=O)(=O)NC2CC2)cc1	32*	-27	2	4	i	-11
O=C(Nc1nc(-c2ccc(Cl)s2)cs1)c1ccccc1	-17	-8	31	49*	i	-6
CCc1nc2c(OCc3ccc(C(F)(F)F)cc3)cccn2c1N(C)C(=O)C1CC1	4	-13	x	0	i	-9
CCn1c(CSc2nnc3ccccn23)nc2cc(C(=O)O)ccc21	-24	3	-4	65	i	0
Fc1ccc(-c2cnc3n2CCCCC3)cc1	39*	-19	-7	-4	i	-8
Cc1ccc(S(=O)(=O)N(C)C)cc1NC(=S)N1CCN(Cc2ccc3c(c2)OCO3)CC1	-4	2	-16	1	+	-13
SMILES	M1 antag	CHRM1 PAM	ATG4B inh	SKN-1 block	Myeloid diff MLP	M1 ag
O=C(CN1CCN(Cc2ccc3c(c2)OCO3)CC1)Nc1ccc2c(c1)OCO2	-12	6	6	-5	i	-6
CCCCC(=O)NCc1ccc2c(c1)cc(C)n2C	0	4	-4	50*	i	-7
O=C(Nc1ccc(C(=O)N2CCCCC2)cc1)C1CCC1	-6	2	-2	1	i	-2
O=C(NCc1ccccn1)c1ccc2nc(C3CCCCC3)oc2c1	-3	19	8	-26	i	-1
CCc1ccc(N=Nc2ccc(O)c3[nH]cnc23)cc1	40*	-15	6	6	+	14
CC#CC[N+](C)(C)CCCCCCCCCC	57*	-19	9	12	u	-8
COc1cccc(NC(=O)C(=O)NCCCN2CCCC2=O)c1	-1	7	-4	2	i	-4
Nc1nc(-c2ccc(-c3ccccc3)cc2)cs1	-2	8	-5	66*	i	-5
O=C(C1CCC(=O)N(C2CCCC2)C1)N1CCN(Cc2cccc(F)c2)CC1 (stereo not drawn)	12	-3	22	11	+	-6
O=C1/C(=C\c2cccnc2)SC(=S)N1c1ccc(F)cc1	-6	14	-1	-5	+	-2
Cc1cc(C)cc(N(CC(=O)NCc2ccc(F)cc2)C(=O)CCC(=O)Nc2ccccn2)c1	5	4	-4	-1	i	0
COC(=O)[C@@]12C[C@@H](CC(=O)NCCCCc3ccccc3)C(=O)N(Cc3ccc4c(c3)OCO4)C1=CCC(C)(C)C2	x	x	x	-12	+	x
CCN1C(=O)/C(=C\N2CCCCCC2)SC1=S	99*	-23	-3	3	i	-4
Cc1ccc(OCC(=O)Nc2ccc3c(c2)nc(CCN2CCN(C)CC2)n3C)cc1	-3	2	-3	9	i	-5
O=c1[nH]c(-c2ccccc2)nc(CN2CCCCC2)c1O	-27	29*	3	-2	i	5
N#Cc1ccc(C(=O)Nc2nnc(-c3cccs3)o2)cc1	-9	10	13	8	i	-1
CCN(CC(=O)Nc1ccccc1OC)CC(=O)Nc1ccccc1-c1ccccc1	-9	6	4	8	i	-5
COc1cccc(NC(=O)CN(C)C(=O)Cn2c(=O)oc3ccccc32)c1	-17	15	0	10	i	-1
COc1ccc(NC(=O)CN2CCN(Cc3ccc4c(c3)OCO4)CC2)cc1OC	6	-2	-10	37*	i	-6
CC(=O)Nc1cc(C(=O)OC(C(=O)c2ccccc2)c2ccccc2)ccc1C (stereo not drawn)	4	1	2	-9	i	-3
CC(=O)n1cc(Nc2ccccc2C(=O)O)c2ccccc21	-29	3	10	25	i	-1

Assay outcomes: PubChem, several laboratories
